Calls of active or inactive are those of the source. How the source made its calls: active means hit-call score of the fitted dose curve at least 0.9, where 1 is the maximum; inactive means score below 0.9.
Legend:
[1] = ATG_PBREM_CIS: Attagene CIS-FACTORIAL HepG2 Assay for human Phenobarbital-responsive Enhancer Module (PBREM) (AID 2282955); settings: HepG2 PBREM cis-reporter, Attagene multiplexed transcription; actives raise or lower the signal
In short: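 Cells were transfected with cis-element reporter units and treated for 24 h, after which RNA was extracted and reporter transcripts measured by RT-PCR and capillary electrophoresis.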

[2] = target: Paired box protein Pax-6 (Homo sapiens) (UniProt P26367); assay: ATG_Pax6_CIS: Attagene CIS-FACTORIAL HepG2 Assay for human Paired Box 6 (PAX6) (AID 2282956); settings: HepG2 CIS-FACTORIAL PAX6 reporter transcription, RNA readout; actives raise or lower the signal
In short: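 Transient MRTU transfection of HepG2 → compound exposure 24 h → TriZol RNA, oligo(dT) RT → PCR, 6-FAM primer extension, HpaI cut → capillary electrophoresis; activity fitted both directions against DMSO.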

[3] = ATG_PXRE_CIS: Attagene CIS-FACTORIAL HepG2 Assay for human Pregnane X Receptor Element (PXRE) (AID 2282957); settings: HepG2 Attagene CIS-FACTORIAL PXRE reporter, mRNA; actives raise or lower the signal
In short: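 HepG2 cells transiently transfected with cis-element-driven multiplexed reporter units; after 24 h chemical exposure, reporter mRNA measured by RT-PCR, 6-FAM labelling, HpaI digestion and capillary electrophoresis. Bidirectional fitting relative to DMSO.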

[4] = ATG_RORE_CIS: Attagene CIS-FACTORIAL HepG2 Assay for human RAR-related Orphan Receptor Element (RORE) (AID 2282959); settings: HepG2 Attagene cis-factorial RORE reporter, mRNA; actives raise or lower the signal
In short: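 Endogenous factor activity at a cis response element is read as reporter transcript levels in HepG2 cells, 24 h post-dose. Transcripts are quantified by RT-PCR with capillary electrophoresis, and data fitted in both directions against DMSO.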

[5] = ATG_Sox_CIS: Attagene CIS-FACTORIAL HepG2 Assay for human SRY-box transcription factor (SOX) (AID 2282960); settings: HepG2 Attagene cis-factorial SOX reporter, mRNA; actives raise or lower the signal
In short: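 Measures mRNA induction of a SOX1-associated reporter in HepG2 after 24 h dosing. Fluorescently labelled RT-PCR fragments are separated by capillary electrophoresis, and gain or loss relative to DMSO control is fitted.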

[6] = target: Transcription factor Sp1 (Homo sapiens) (UniProt P08047); assay: ATG_Sp1_CIS: Attagene CIS-FACTORIAL HepG2 Assay for human Specificity Protein 1 (Sp1) (AID 2282961); settings: HepG2 Sp1 cis-reporter transcription, actives raise or lower the signal
In short: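 Cells: HepG2, transiently transfected with cis-regulated multiplexed reporters. Exposure: 24 h. Detection: reporter transcripts amplified, fluorescently labeled, restriction-digested and sized by capillary electrophoresis. Analysis: bidirectional fit relative to DMSO.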

[7] = ATG_SREBP_CIS: Attagene CIS-FACTORIAL HepG2 Assay for human Sterol Regulatory Element Binding (SREBP) (AID 2282962); settings: HepG2 Attagene cis-factorial SREBP reporter, mRNA; actives raise or lower the signal
In short: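 Transfected HepG2 (cis-regulated reporter library, endogenous TFs) → compound 24 h → total RNA → oligo(dT) RT → reporter-specific PCR → FAM primer extension, HpaI cut → CE fluorescence. Fit bidirectional vs DMSO.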

[8] = target: Signal transducer and activator of transcription 3 (Homo sapiens) (UniProt P40763); assay: ATG_STAT3_CIS: Attagene CIS-FACTORIAL HepG2 Assay for human Signal Transducer and Activator of Transcription 3 (STAT3) (AID 2282963); settings: HepG2, Attagene cis-factorial STAT3 reporter transcription; actives raise or lower the signal
In short: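 Values derive from bidirectional fits relative to DMSO of reporter mRNA levels, measured by RT-PCR with capillary electrophoresis, in HepG2 cells carrying transiently transfected cis-regulated reporter units and exposed 24 h.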

[9] = ATG_TA_CIS: Attagene CIS-FACTORIAL HepG2 Assay for human TA Basal Promoter (AID 2282964); settings: HepG2 Attagene CIS-factorial TA basal promoter reporter; actives raise or lower the signal
In short: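 HepG2 cells transiently transfected with multiplexed cis-promoter reporter units, dosed 24 h. Reporter mRNA measured by RT-PCR, 6-FAM labelling, HpaI digestion and capillary electrophoresis; bidirectional fit versus DMSO baseline, serving as background control.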

[10] = ATG_PPRE_CIS: Attagene CIS-FACTORIAL HepG2 Assay for human Peroxisome Proliferator-activated Response Element (PPRE) (AID 2282958); settings: HepG2 PPRE cis-element reporter, Attagene transcription factor profiling; actives raise or lower the signal
In short: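 In this cell-based multiplex, a PPRE cis element drives a reporter sequence in transiently transfected HepG2 cells. Following 24 h treatment, labeled cDNA amplicons are sized and quantified by capillary electrophoresis, with DMSO defining baseline.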

Measured: AC50

Sequence of Signal transducer and activator of transcription 3 (Homo sapiens) (P40763 whole entry, looked up): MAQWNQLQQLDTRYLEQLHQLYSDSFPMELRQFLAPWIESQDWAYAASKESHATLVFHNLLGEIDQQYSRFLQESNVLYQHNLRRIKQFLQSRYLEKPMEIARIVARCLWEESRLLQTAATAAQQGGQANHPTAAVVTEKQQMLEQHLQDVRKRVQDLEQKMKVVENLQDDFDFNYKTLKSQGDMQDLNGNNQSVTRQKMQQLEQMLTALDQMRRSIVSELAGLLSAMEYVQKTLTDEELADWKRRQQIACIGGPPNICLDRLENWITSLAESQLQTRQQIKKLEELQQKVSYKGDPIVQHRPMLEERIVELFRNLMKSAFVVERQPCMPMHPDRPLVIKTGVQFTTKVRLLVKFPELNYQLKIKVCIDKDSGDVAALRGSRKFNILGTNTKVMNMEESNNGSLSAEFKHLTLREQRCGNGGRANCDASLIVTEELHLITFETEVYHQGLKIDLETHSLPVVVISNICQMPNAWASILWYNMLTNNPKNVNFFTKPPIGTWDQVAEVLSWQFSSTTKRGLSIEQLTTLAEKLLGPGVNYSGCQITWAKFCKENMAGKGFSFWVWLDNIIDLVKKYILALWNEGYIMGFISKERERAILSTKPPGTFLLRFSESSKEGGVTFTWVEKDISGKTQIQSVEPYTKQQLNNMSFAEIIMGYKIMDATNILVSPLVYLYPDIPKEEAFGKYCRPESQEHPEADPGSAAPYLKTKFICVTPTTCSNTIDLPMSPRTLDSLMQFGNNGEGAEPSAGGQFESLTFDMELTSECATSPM
Sequence of Paired box protein Pax-6 (Homo sapiens) (P26367 whole entry, looked up): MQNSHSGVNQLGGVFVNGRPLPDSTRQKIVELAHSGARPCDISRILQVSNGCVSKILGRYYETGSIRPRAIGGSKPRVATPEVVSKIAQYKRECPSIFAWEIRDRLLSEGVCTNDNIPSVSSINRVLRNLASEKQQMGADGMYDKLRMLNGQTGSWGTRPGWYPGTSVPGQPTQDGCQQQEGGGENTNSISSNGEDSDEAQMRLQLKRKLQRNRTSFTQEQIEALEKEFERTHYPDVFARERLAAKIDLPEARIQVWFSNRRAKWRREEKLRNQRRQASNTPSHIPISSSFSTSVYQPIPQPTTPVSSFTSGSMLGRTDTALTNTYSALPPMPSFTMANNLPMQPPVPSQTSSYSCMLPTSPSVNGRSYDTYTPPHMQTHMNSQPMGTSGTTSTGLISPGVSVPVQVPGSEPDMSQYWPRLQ
Sequence of Transcription factor Sp1 (Homo sapiens) (P08047 whole entry, looked up): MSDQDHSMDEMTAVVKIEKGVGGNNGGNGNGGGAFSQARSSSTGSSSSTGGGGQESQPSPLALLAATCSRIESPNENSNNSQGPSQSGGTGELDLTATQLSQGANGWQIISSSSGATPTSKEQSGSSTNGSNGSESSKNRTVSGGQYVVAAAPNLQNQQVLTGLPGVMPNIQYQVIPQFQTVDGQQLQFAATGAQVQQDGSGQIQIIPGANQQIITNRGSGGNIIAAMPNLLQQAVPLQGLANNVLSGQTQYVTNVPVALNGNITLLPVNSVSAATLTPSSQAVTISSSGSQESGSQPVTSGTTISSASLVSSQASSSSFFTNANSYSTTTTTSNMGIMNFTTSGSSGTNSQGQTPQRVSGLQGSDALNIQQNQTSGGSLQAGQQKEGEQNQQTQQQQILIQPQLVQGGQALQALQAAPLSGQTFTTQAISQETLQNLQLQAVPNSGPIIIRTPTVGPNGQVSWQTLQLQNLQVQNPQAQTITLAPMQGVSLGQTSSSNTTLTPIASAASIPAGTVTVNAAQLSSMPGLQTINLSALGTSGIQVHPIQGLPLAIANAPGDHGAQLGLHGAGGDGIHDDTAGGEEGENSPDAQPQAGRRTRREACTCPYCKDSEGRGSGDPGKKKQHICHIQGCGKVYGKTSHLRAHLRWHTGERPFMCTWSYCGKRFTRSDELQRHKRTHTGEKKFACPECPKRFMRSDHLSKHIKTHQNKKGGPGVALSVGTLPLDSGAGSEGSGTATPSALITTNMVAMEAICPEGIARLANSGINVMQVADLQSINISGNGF

CC(CC(C)C)=NO
not listed: [10]
inactive: all other assays above

CCCCC1CCC(=O)O1 (centres undefined)
active: [3] 22.4 µM
not listed: [4] | [10]
inactive: all other assays above

CC(C)OC(=O)c1ccccc1
not listed: [4] | [10]
inactive: all other assays above

CCCCCCCCCCCC(C)=O
active: [3] 25.6 µM | [10] 159 µM | [6] 154 µM | [7] 141 µM
not listed: [1]
inactive: all other assays above

C=Cc1cccc(C)c1
active: [3] 13.3 µM
not listed: [2]
inactive: all other assays above

CCCCC(CC)COC(=O)/C=C/c1ccc(OC)cc1 (centres undefined)
active: [3] 39.4 µM
not listed: [2]
inactive: all other assays above

COc1ccc(C(=O)/C(Br)=C\C(=O)O)cc1
inactive: [1] | [3] | [5] | [7] | [9]
active: [4] 32.5 µM | [6] 59 µM

O=C(OCCc1ccccc1)c1ccccc1
not listed: [1]
inactive: all other assays above

C[N+](C)(C)CCCNS(=O)(=O)C(F)(F)C(F)(F)C(F)(F)C(F)(F)C(F)(F)C(F)(F)C(F)(F)C(F)(F)F
inactive: [1] | [2] | [6] | [7] | [9]
active: [3] 41.7 µM

O=C(O)CCCC(=O)O
not listed: [2] | [4]
inactive: all other assays above

CCCCCCOc1ccc(N)cc1
active: [3] 26.8 µM
not listed: [2] | [10]
inactive: all other assays above

CCC(C)N (centres undefined)
active: [3] 47.5 µM
not listed: [1]
inactive: all other assays above

Reference: PubChem BioAssay (EPA / NIEHS)
